# Experimental data taken from the supplement of paper PMC6555819.
# Key:
# Experiment in all cases: PBM binding z-score (relative to random genomic background probes); higher = stronger binding; sequences stand for … in GC…GCGATTGACAGCGTAGAATGAAGG
# [1] = tested on: PPARg:RXRa DBDmut IVT, anti-RXR (DBD mutation: RXRa K156A/R161A, NR concentration 270 nM, RXRa partner concentration 90 nM)
# Outline: (§1)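 On custom Agilent 4×180K arrays, double-stranded probes with 34-nt variable regions carried direct-repeat seeds, single-nucleotide variants, half-site ablations or random human genomic background. Ligand-free nuclear receptor dimers were applied for 1 h, and binding was read with antibodies against each partner (one per run). Binding z-scores come from regression-normalized fluorescence, with the random background probes as reference.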
# [2] = tested on: PPARg:RXRa IVT, anti-PPARg (NR concentration 270 nM, RXRa partner concentration 90 nM)
# Outline: as §1
# [3] = tested on: PPARg DBDmut:RXRa IVT, anti-PPARg (DBD mutation: PPARg1 K132A/R137A, NR concentration 270 nM, RXRa partner concentration 90 nM)
# Outline: as §1
# [4] = tested on: PPARg DBDmut IVT, anti-PPARg (DBD mutation: PPARg1 K132A/R137A, NR concentration 270 nM)
# Outline: as §1
# [5] = tested on: PPARg homodimer (NR concentration 180 nM)
# Outline: as §1
# [6] = tested on: PXR:RXRa (NR concentration 270 nM, RXRa partner concentration 90 nM)
# Outline: as §1
# [7] = tested on: PXR homodimer (NR concentration 270 nM)
# Outline: as §1
# [8] = tested on: RARa:RXR (NR concentration 270 nM, RXRa partner concentration 90 nM)
# Outline: as §1
# [9] = tested on: RARa homodimer (NR concentration 270 nM)
# Outline: as §1
# [10] = tested on: RARb:RXRa (NR concentration 270 nM, RXRa partner concentration 90 nM)
# Outline: as §1
# [11] = tested on: RARb homodimer (NR concentration 270 nM)
# Outline: as §1
# [12] = tested on: RARg:RXRa (NR concentration 270 nM, RXRa partner concentration 90 nM)
# Outline: as §1
# [13] = tested on: RARg homodimer (NR concentration 270 nM)
# Outline: as §1
# [14] = tested on: RXRa DBDmut IVT, anti-RXR (DBD mutation: RXRa K156A/R161A, NR concentration 90 nM)
# Outline: as §1
# [15] = tested on: RXRa homodimer (NR concentration 180 nM)
# Outline: as §1
# [16] = tested on: THRa:RXRa (NR concentration 90 nM, RXRa partner concentration 90 nM)
# Outline: as §1
# [17] = tested on: THRa homodimer (NR concentration 90 nM)
# Outline: as §1
# [18] = tested on: VDR homodimer (NR concentration 270 nM)
# Outline: as §1
Sequence,PBM binding z-score [1],PBM binding z-score [2],PBM binding z-score [3],PBM binding z-score [4],PBM binding z-score [5],PBM binding z-score [6],PBM binding z-score [7],PBM binding z-score [8],PBM binding z-score [9],PBM binding z-score [10],PBM binding z-score [11],PBM binding z-score [12],PBM binding z-score [13],PBM binding z-score [14],PBM binding z-score [15],PBM binding z-score [16],PBM binding z-score [17],PBM binding z-score [18]
GCTTGTAGATCCAGGTTAAGAAAGACTAAGCTAA,1.08,0.859,0.236,-0.304,0.202,-0.27,-0.237,0.118,0.241,0.0746,-0.153,-0.172,-0.0642,-0.00816,-0.0609,0.485,-0.162,-0.0555
AGAACGAGGGCACGCTGATTTGATAGCAGAGTAG,4.06,4.09,0.567,-0.124,0.292,0.514,-0.166,1,-0.142,2.67,1.14,1.65,1.92,1.63,1.38,1.65,-0.138,0.667
CGACCGAGGGCATGAGTTGATAGCAAATGCCGAT,0.432,0.376,-0.421,-0.612,0.0239,0.48,-0.327,0.539,-0.74,2.11,0.812,1.35,1.89,1.81,0.547,1.01,-0.126,1.48
CGTCCAAGGTCAATGCTAGGTAAGTGAAAGCATT,2.99,3.27,0.401,-0.137,1.55,3.28,0.34,3.5,0.168,4.88,3.93,5.7,6.12,3.33,4.48,3.84,2,2.06
CGTCAAAGTTCAAGGTAAGGTAACAGAAAGCAGC,0.198,2.04,0.246,0.255,1.61,4.03,1.72,3.78,1.28,5.22,3.86,5.71,5.4,4.12,4.23,4.38,1.85,2.9
CTCGACAGGTCGTGCTCAGGTGAGTATACCAAAC,0.245,0.534,-0.84,-0.0221,0.723,0.437,-0.328,1.08,-0.81,1.42,1.11,2.21,1.33,0.53,1.3,3.08,0.709,0.293
CCTACTTGGCCACGAAAGGTCATTGATTCAGTGA,1.97,2.14,0.246,0.627,3.9,5.3,1.97,5.51,2.48,4.09,4.61,4.77,4.41,1.36,5.16,3.44,1.3,2.78
GCTTATAGGTAATACAAGGTGAAAGTCCGATTGT,3.24,2.78,1,1.03,0.685,0.829,0.193,1.93,1.06,0.613,1.05,0.63,0.649,0.59,0.772,4.28,1.16,0.227
CGAACTAGGTCATAGACAGGACAGTGAATAGTAA,7.81,8.39,2.54,1.39,1.46,1.43,0.213,2.07,0.165,3.55,2.43,4.2,4.11,1.6,3.32,2.62,0.586,0.676
TCTAGCAGGCCAGAGGGTTACTCAAGAGGTACGG,0.735,-0.175,-1.35,-1.09,-0.477,-0.175,-0.868,-0.0112,-0.732,0.213,-0.00314,0.101,0.0155,-0.179,0.47,-0.0959,-1.11,-0.658
GCTAGCAGACCATTTGGGTCACTCAATGACGGGC,0.216,0.941,-0.491,-0.941,-0.202,0.0959,-0.826,0.598,-0.667,0.935,1.42,0.72,0.826,-0.303,0.514,1.38,0.434,-0.19
GCTAGTTGGTCAGTAAAAGGGCACACACCGGTCG,0.062,0.821,0.0138,-0.25,1.05,0.368,0.0129,0.889,0.252,1.72,2.59,1.6,1.32,-0.382,0.632,0.395,-0.0299,0.271
GGAAAGAGGGCAAGTTGATAGCAGAGTTTGATGG,3.57,2.18,0.748,-0.108,1.67,1.29,1.23,0.849,1.34,2.93,2.23,2.23,3,1.94,1.43,1.02,0.275,1.93
CAAACTAGGTAAAAGGTCAAAGTCGAGCCAACCA,7.05,7.46,2.77,1.52,3.65,5.33,1.53,6.52,2.55,4.87,4.69,6.32,5.16,1.67,7.54,4.01,1.07,2.02
ATCGAAAGGTCCAGGTGAGTATAGAGAAAGGGAA,0.212,0.948,0.53,0.059,0.583,0.112,0.251,0.303,0.409,1.24,0.976,0.8,0.946,0.31,0.494,0.94,0.905,0.121
ATCGAAAGGTCGAGGGTGAGTATACCCACCCGAA,-0.26,1.94,0.623,0.934,0.976,2.41,-0.393,3.41,0.53,4.09,2.59,4.14,4.24,0.471,4.59,1.94,-0.00779,0.138
